High-throughput results deposited in PubChem by Buhrlage Lab, Dana-Farber Cancer Institute and Novartis Institutes for BioMedical Research (Cambridge, Mass).
This is a sample that favours compounds with a hit; in the whole collection about 12% have one here.
USP30 inh: inhibitors of human USP30 deubiquitinase; purified USP30, Ub-rhodamine cleavage fluorescence; inhibition, % at 25 µM; actives 5.3% (n = 47,000); AID 1645860, 2021
Target sequence (Q70CQ3 whole entry, looked up): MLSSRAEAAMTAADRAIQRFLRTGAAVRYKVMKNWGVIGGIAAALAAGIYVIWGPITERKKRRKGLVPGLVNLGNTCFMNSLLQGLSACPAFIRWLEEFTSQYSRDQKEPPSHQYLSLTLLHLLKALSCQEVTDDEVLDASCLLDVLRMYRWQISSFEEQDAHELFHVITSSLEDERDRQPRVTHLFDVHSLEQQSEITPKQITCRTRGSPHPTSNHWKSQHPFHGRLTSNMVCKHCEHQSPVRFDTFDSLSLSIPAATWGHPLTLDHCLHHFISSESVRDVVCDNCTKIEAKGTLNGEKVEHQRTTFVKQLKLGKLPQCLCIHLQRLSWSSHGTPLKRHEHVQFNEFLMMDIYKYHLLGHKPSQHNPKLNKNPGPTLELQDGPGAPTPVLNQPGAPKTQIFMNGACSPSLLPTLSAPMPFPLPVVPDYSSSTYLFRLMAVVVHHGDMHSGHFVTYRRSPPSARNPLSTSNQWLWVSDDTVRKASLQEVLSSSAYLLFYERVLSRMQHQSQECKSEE
USP8 block: inhibitors of human USP8 deubiquitinase | inhibition, % at 20 µM | Ubiquitin carboxyl-terminal hydrolase 8 (Homo sapiens), P40818 | actives 4.2% (n = 47,000) | purified USP8, Ub-rhodamine cleavage fluorescence, 30 min | AID 1645853, 2021
USP17 inh: inhibitors of human USP17 deubiquitinase | purified USP17, Ub-rhodamine cleavage fluorescence, 3 h | inhibition, % at 50 µM | actives 6.5% (n = 47,000)
Hits are given with their value; - = inactive; . = not tested or not shown. Rule as the data show it: active = inhibition above about 30%; inactive = the rest.

SMILES | USP30 inh | USP8 block | USP17 inh
CCOc1ccc(Nc2cc(C(=O)NCc3ccc(C)cc3)c3ccccc3n2)cc1 | . | - | 53
O=C(Nc1ccccc1)c1cc(-c2ccncc2)n[nH]1 | - | - | -
Cc1nc(Nc2nnc(C)s2)cc(C2CCCN2c2cnccn2)n1 (configuration not stated) | - | - | -
Cc1cc(C)c(N(C(=O)CN2C(=O)c3ccccc3S2(=O)=O)C(C(=O)NCC2CCCO2)c2ccc(F)cc2)c(C)c1 (configuration not stated) | - | - | -
Cc1cc(N(C)C)nc(N2CCN(C(=O)c3ccco3)CC2)n1 | - | - | -
OC1CCCN(c2ncc(-c3cnccn3)c(-c3cccs3)n2)C1 (configuration not stated) | - | - | -
CC(C)[C@H](NC(=O)N1CCn2c1nc1ccccc12)C(=O)N[C@H](Cc1ccccc1)C(=O)O | - | - | -
COc1ccc(C(=O)NCCc2nnc3ccc(SCC(=O)NCc4ccc(F)cc4)nn23)cc1 | 51.9 | - | 45.8
O=C(Nc1ccccc1F)NC1CCN(c2ccccc2)C1=O (configuration not stated) | - | - | -
COCCNC(=O)c1ccc2ccc(N3CCN(S(C)(=O)=O)CC3)n2c1 | - | - | -
CNc1nccnc1C1CN(C(=O)c2n[nH]c3c2CCC3)CCO1 (configuration not stated) | - | - | -
CC(C)Cn1c(C2CC(=O)N(Cc3ccc(F)cc3)C2)nc2ccccc21 (configuration not stated) | - | - | -
Cc1ccc(NC(=O)CC(C)CC(=O)Nc2ccc(C(C)C)cc2)cc1Cl (configuration not stated) | - | 31.2 | .
O=C(NCc1ccc(-c2nc3cnccc3o2)cc1)c1ccccc1Cl | - | - | 37.7
CCOc1ccc(S(=O)(=O)Nc2cccc(-n3cnnn3)c2C)cc1 | - | - | -
CC(C)CC(=O)Nc1ccc(-n2cnc(C(=O)N3CCOCC3)c2)nc1 | . | - | -
COc1ccccc1C(=O)NCc1nnc(SCC(=O)Nc2cccc(C)c2C)n1C | - | - | -
Cc1ccc(C(=O)C2CC(=O)Nc3c2c(C)nn3-c2ccc(F)cc2F)s1 (configuration not stated) | - | - | .
Cc1ccc2[nH]c(=O)c(CN(CC3COCCO3)C(=O)Nc3ccccc3Cl)cc2c1 (configuration not stated) | - | - | .
Oc1ccc(-c2nc3ccc(Cl)cn3c2NC2CCCCC2)cc1 | - | - | 67.2
CCOC(=O)C1CCN(C(=O)COc2ccc3c(=O)c(Oc4ccc(F)cc4)c(C)oc3c2)CC1 | 30.2 | - | -
O=C(Nc1ccccc1)c1ccn(COc2ccccc2F)n1 | - | - | -
O=C(NCc1ccccc1F)Nc1ccccc1[N+](=O)[O-] | 57 | - | 73
O=C(Cc1ccccc1)N1CCN(c2nc3ccc(Cl)cc3s2)CC1 | 33.0 | - | -
CC(C)c1cccc(NC(=O)c2nc(N3CCSCC3)c3cnn(C)c3n2)c1 | - | - | -
SMILES | USP30 inh | USP8 block | USP17 inh
COc1ccc(CNC(=O)C2(C)Oc3cccnc3N(C)C2=O)cc1 (configuration not stated) | - | - | .
O=C(NCc1ccco1)c1cccnc1-c1nc2ccccc2s1 | - | 32.7 | -
N#Cc1ccc(NC(=O)COc2ccc3oc4ccccc4c3c2)cc1 | - | - | 45
COCCC(=O)N1CCCC2(C/C=C/COc3ccccc3C(=O)NCCNC2=O)C1 (configuration not stated) | - | - | -
COc1ccc(Nc2cc(C(=O)NC3CCCC3)c3ccccc3n2)cc1OC | - | - | -
O=C(NC1CCCC1)C1(c2cccc(F)c2)CC1 | - | - | -
CCOc1ccccc1C(=O)N1CC(=O)N(Cc2ccc3c(c2)OCO3)CC(O)C1 (configuration not stated) | - | - | -
COc1ccc(C2NC3=NCN(C(C)C)CN3c3nc4ccccc4n32)cc1 (configuration not stated) | 33 | - | -
CCc1ccc(NC(=O)C(C)OC(=O)/C=C/c2ccc(S(=O)(=O)Nc3cccc(S(N)(=O)=O)c3)cc2)cc1 (configuration not stated) | - | - | 33
CC(C)Cn1c(N2CCNCC2)nc2c1c(=O)[nH]c(=O)n2C | 47 | - | -
Cc1nc(SCC(=O)Nc2cccc(Cl)c2)c2sc3nc4c(cc3c2n1)COC(C)(C)C4 | 32 | - | 34
CC(=O)N1CCCC(Cc2cc(-c3ccccc3F)no2)(C(=O)O)C1 (configuration not stated) | - | - | -
COc1ccc(NC(=O)c2oc3ccccc3c2COc2ccccc2)cc1S(=O)(=O)N1CCCCC1 | - | - | -
COc1ccc(C(=O)NCc2nnc(SCC(=O)Nc3ccc(C)c(Cl)c3)o2)cc1 | - | - | -
CN1C(=O)C(C)(C)COc2ccc(NS(=O)(=O)c3cc(F)ccc3F)cc21 | - | 44 | -
